Measurements from PubChem BioAssay (NCATS).
Inconclusive results are not listed. Calls of active or inactive are those of the source. Calls follow the shape of the dose curve; as a rule, active = well fitted curve in the direction sought with a large enough effect; inconclusive = small, poorly fitted or top-dose-only effect, or another doubt; inactive = no such curve, though single readings can be large; an effect the other way counts as inactive or inconclusive. Where a SMILES comes first, the peptide text is derived from it.

What was measured:
[1] = target: Protein phosphatase 1D (Homo sapiens) (UniProt O15297); test: RapidFire Mass Spectrometry qHTS Assay for Modulators of WT P53-Induced Phosphatase 1 (WIP1) (AID 1347424); settings: WIP1 dephosphorylation of phosphopeptide, RapidFire MS; series mostly up to 63 µM;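 also: amount of dephosphorylated VEPPL-S-QETFS peptide product formed by WIP1; plate controls were DMSO wells for no effect and GSK830371 inhibitor control at 10 µM for full effect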
How it was run: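 RapidFire mass spectrometry measured dephosphorylated peptide after 5 min room-temperature reaction of 2 uM VEPPL-pS-QETFS with 10 nM WIP1 (50 mM Tris-HCl pH 7.5, 30 mM MgCl2, 0.1 mM EGTA, BSA), following 1 hr compound preincubation; 1 uM isotope-labelled product standard.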

[2] = target: Protein phosphatase 1D (Homo sapiens) (UniProt O15297); test: Rhodamine-PBP qHTS Assay for Modulators of WT P53-Induced Phosphatase 1 (WIP1) (AID 1347425); settings: recombinant WIP1, Rhodamine-PBP phosphate fluorescence, real-time; series mostly up to 57.5 µM; also: % of control where 0% means no effect
How it was run: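 Steps: enzyme with Rh-PBP sensor and compounds, room-temperature incubation of 1 hr, baseline read, addition of VEPPL-pS-QETFS (10 uM final), kinetic fluorescence reads at 525/598 nm. Activity equals final minus baseline signal.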

[3] = Primary qHTS for inhibitors of La Crosse Virus (LACV) - induced cell death in SH-SY5Y cells (AID 1508616); settings: SH-SY5Y LACV cytopathicity rescue, ATP luminescence, 6 d; series mostly up to 4.29 µM;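 also: top concentration of the series differs between compounds; 0% = infected DMSO wells and 100% = uninfected DMSO wells; higher means more rescue of cells from virus-induced death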
How it was run: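 Rescue of virus-induced death was read as ATPLite luminescence after 6 days at 37C, scaled between DMSO wells with LACV and without virus. Cells were SH-SY5Y, 6000/well, infected at 0.01 MOI after compound addition.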

[4] = target: Calcium and integrin-binding protein 1 (Homo sapiens) (UniProt Q99828); test: Primary qHTS for Identification of Calcium Integrin Binding Protein 1 (CIB1) Competitor (AID 1508620); settings: CIB1-GST / FITC-alphaIIb peptide fluorescence polarization; series mostly up to 114 µM;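 also: GST tagged CIB1 binding a fluorescein labelled alphaIIb integrin peptide tracer; top concentration of the series differs between compounds; % is scaled to controls: 0 for no effect and ±100 for the full control effect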
How it was run: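 CIB1-GST (1 uM final) and compound incubated 15 min at room temperature before adding FITC-alphaIIb peptide tracer (100 nM final). Competition for binding read by fluorescence polarization (ex 480, em 540) after another 15 min at room temperature.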

Sequence of Protein phosphatase 1D (Homo sapiens) (O15297 whole entry, looked up): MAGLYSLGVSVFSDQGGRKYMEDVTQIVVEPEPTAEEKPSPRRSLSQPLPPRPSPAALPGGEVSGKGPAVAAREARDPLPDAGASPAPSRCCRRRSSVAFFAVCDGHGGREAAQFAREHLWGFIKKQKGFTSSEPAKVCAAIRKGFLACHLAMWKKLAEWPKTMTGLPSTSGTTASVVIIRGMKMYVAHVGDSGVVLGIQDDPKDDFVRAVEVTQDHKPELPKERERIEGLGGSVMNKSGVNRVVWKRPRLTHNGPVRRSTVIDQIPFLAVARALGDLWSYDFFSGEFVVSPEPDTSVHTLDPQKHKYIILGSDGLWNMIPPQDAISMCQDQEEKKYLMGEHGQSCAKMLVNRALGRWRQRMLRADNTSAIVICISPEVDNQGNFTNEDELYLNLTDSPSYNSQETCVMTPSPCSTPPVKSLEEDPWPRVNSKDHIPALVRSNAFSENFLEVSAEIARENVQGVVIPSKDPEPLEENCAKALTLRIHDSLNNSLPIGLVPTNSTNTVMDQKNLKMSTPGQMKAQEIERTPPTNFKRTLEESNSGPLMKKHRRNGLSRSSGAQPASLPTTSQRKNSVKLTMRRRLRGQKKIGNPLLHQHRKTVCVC
Sequence of Calcium and integrin-binding protein 1 (Homo sapiens) (Q99828 whole entry, looked up): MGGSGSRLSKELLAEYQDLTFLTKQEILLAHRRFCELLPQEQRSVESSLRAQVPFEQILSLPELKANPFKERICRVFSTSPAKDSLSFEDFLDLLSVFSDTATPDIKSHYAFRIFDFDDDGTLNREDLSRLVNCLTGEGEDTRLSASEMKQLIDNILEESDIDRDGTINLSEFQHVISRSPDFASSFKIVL

O=C(OCCN1CCOCC1)c1cccnc1Nc1cccc(C(F)(F)F)c1
inactive: Potency [1] | outcome [2] | outcome [3] | Potency [4]

COc1cc(C(=O)OC(COCCC(C)C)CN2CCOCC2)cc(OC)c1OC (stereo unspecified)
inactive: Potency [1] | outcome [2] | outcome [3] | Potency [4]

NC(=O)COCCN1CCN(C(c2ccccc2)c2ccc(Cl)cc2)CC1 (stereo unspecified)
inactive: Potency [1] | outcome [2] | outcome [3] | Potency [4]

C=C(C)C(=O)OCC(O)CO (stereo unspecified)
inactive: Potency [1] | outcome [2] | outcome [3] | Potency [4]

CC(CCc1ccc2c(c1)OCO2)NN (stereo unspecified)
inactive: Potency [1] | outcome [2] | outcome [3] | Potency [4]

CC(=O)O[C@@H]1C(=O)O[C@@H]2[C@H]1OC(=O)[C@@H]2OC(C)=O
inactive: Potency [1] | outcome [2] | outcome [3] | Potency [4]

Cc1c(F)cc2c(=O)c(C(=O)O)cn3c2c1CCC3C (stereo unspecified)
inactive: Potency [1] | outcome [2] | outcome [3] | Potency [4]

CN1C(=O)c2ccccc2C1=O
inactive: Potency [1] | outcome [2] | outcome [3] | Potency [4]

CC[N+]1(CC)CCC(=C(c2ccccc2)c2ccccc2)C1C (stereo unspecified)
inactive: Potency [1] | outcome [2] | outcome [3] | Potency [4]

C#Cc1ccc(-c2ccccc2F)cc1
inactive: Potency [1] | outcome [2] | outcome [3] | Potency [4]

COc1cc(OC)nc(O[C@H](C(=O)O)C(OC)(c2ccccc2)c2ccccc2)n1
inactive: Potency [1] | outcome [2] | outcome [3] | Potency [4]

CCOC(=O)c1cc(=O)c2c(OCC(COc3cccc4oc(C(=O)OCC)cc(=O)c34)OC(=O)[C@@H](N)CCCCN)cccc2o1
inactive: Potency [1] | outcome [2] | outcome [3] | Potency [4]

O=C(O)Cc1ccccc1Oc1ccc(Cl)cc1Cl
inactive: Potency [1] | outcome [2] | outcome [3] | Potency [4]

CCS(=O)(=O)c1ccc(OC)c(C(=O)OC)c1
inactive: Potency [1] | outcome [2] | outcome [3] | Potency [4]

COc1ccccc1OCC1CNC(=O)O1 (stereo unspecified)
inactive: Potency [1] | outcome [2] | outcome [3] | Potency [4]

O=C(O)c1ccc(OCCN2CCCCC2)cc1
inactive: Potency [1] | outcome [2] | outcome [3] | Potency [4]

CC(C)(C)C(=O)OCOC(=O)C1N2C(=O)CC2S(=O)(=O)C1(C)C (stereo unspecified)
inactive: Potency [1] | outcome [2] | outcome [3] | Potency [4]

CCN(CC)CC(=O)Oc1ccc(NC(C)=O)cc1
inactive: Potency [1] | outcome [2] | outcome [3] | Potency [4]

Cc1coc2ccccc2c1=O
inactive: Potency [1] | outcome [2] | outcome [3] | Potency [4]

COc1cc2nc(Cl)nc(N)c2cc1OC
inactive: Potency [1] | outcome [2] | outcome [3] | Potency [4]

CC(=O)OC[C@H]1O[C@@H](OC(C)=O)[C@H](OC(C)=O)[C@@H]1OC(C)=O
inactive: Potency [1] | outcome [2] | outcome [3] | Potency [4]

Oc1cccc2[nH]ccc12
inactive: Potency [1] | outcome [2] | outcome [3] | Potency [4]

O=C1CCCc2c(O)cccc21
inactive: Potency [1] | outcome [2] | outcome [3] | Potency [4]

CC(C)(Oc1ccc(Cl)cc1)C(=O)OCCCOC(=O)C(C)(C)Oc1ccc(Cl)cc1
inactive: Potency [1] | outcome [2] | outcome [3] | Potency [4]

CCCCCCCCCCCCCC[N+](C)(C)C
inactive: Potency [1] | outcome [2] | outcome [3] | Potency [4]

CC(C)C(=O)OCc1cccc(OC(=O)[C@@H]2N3C(=O)[C@@H](NC(=O)Cc4ccccc4)[C@H]3SC2(C)C)c1
inactive: Potency [1] | outcome [2] | outcome [3] | Potency [4]

CC(=O)N[C@@H](CO)C(=O)N[C@@H](CC(=O)O)C(=O)N[C@@H](CCCCN)C(=O)N1CCC[C@H]1C(=O)O (Ac-SDKP-OH)
inactive: Potency [1] | outcome [2] | outcome [3] | Potency [4]

COC(=O)c1ccc(NC(C)=O)cc1OC
inactive: Potency [1] | outcome [2] | outcome [3] | Potency [4]

Cc1cc(O)c(C)c(C)c1O
inactive: Potency [1] | outcome [2] | outcome [3] | Potency [4]

O=C(CCOCCOCCOCCOCCC(=O)Nc1c(I)cc(I)c(C(=O)O)c1I)Nc1c(I)cc(I)c(C(=O)O)c1I
inactive: Potency [1] | outcome [2] | outcome [3] | Potency [4]

CC[N+](CC)(CC)CCOC(=O)C(C1CCCC1)C1CCCC1
inactive: Potency [1] | outcome [2] | outcome [3] | Potency [4]

CCC1(c2cnc[nH]2)Cc2ccccc2C1
inactive: Potency [1] | outcome [2] | outcome [3] | Potency [4]

Oc1ccccc1-c1nnco1
inactive: Potency [1] | outcome [2] | outcome [3] | Potency [4]

OC1(c2ccc(Cl)cc2)CCNCC1
inactive: Potency [1] | outcome [2] | outcome [3] | Potency [4]

CCCC(=O)O[C@]1(C(=O)CCl)[C@@H](C)C[C@H]2[C@@H]3CCC4=CC(=O)C=C[C@]4(C)[C@@]3(F)C(=O)C[C@@]21C
inactive: Potency [1] | outcome [2] | outcome [3] | Potency [4]

CCOC(=O)[C@H](CCc1ccccc1)N[C@@H](C)C(=O)N(CC(=O)O)C1Cc2ccccc2C1
inactive: Potency [1] | outcome [2] | outcome [3] | Potency [4]

COc1cc(NS(=O)(=O)c2ccc(N)cc2)nc(C)n1
inactive: Potency [1] | outcome [2] | outcome [3] | Potency [4]

CC(=O)OCC(=O)[C@@]1(O)CCC2C3CCC4=CC(=O)CC[C@]4(C)C3[C@@H](O)C[C@@]21C (stereo partly specified)
inactive: Potency [1] | outcome [2] | outcome [3] | Potency [4]

CCc1cc2cc(OC)c(OC)cc2c(Cc2ccccc2)n1
inactive: Potency [1] | outcome [2] | outcome [3] | Potency [4]

CCCCC(CC)CNC(=O)CC(C)OC(=O)CCC(=O)O (stereo unspecified)
inactive: Potency [1] | outcome [2] | outcome [3] | Potency [4]

CCCN(CCC)C(=O)C(CCC(=O)OCCCN1CCN(CCOC(=O)Cc2c(C)n(C(=O)c3ccc(Cl)cc3)c3ccc(OC)cc23)CC1)NC(=O)c1ccccc1 (stereo unspecified)
inactive: Potency [1] | outcome [2] | outcome [3] | Potency [4]

CC(CC(C#N)(c1ccccc1)C(C)C)N(C)C (stereo unspecified)
inactive: Potency [1] | outcome [2] | outcome [3] | Potency [4]

OC1(c2ccc(Cl)c(C(F)(F)F)c2)CCN(CCCC(c2ccc(F)cc2)c2ccc(F)cc2)CC1
inactive: Potency [1] | outcome [2] | outcome [3] | Potency [4]

CCOC(=O)Oc1ccc(CCNC(=O)[C@H](CCSC)NC(C)=O)cc1OC(=O)OCC
inactive: Potency [1] | outcome [2] | outcome [3] | Potency [4]

Cc1ccc(O)cc1
inactive: Potency [1] | outcome [2] | outcome [3] | Potency [4]

Cc1cc(C(C)(C)C)c(O)c(C(C)(C)C)c1
inactive: Potency [1] | outcome [2] | outcome [3] | Potency [4]

COc1cc(C=O)ccc1O
inactive: Potency [1] | outcome [2] | outcome [3] | Potency [4]

COc1cc2c(cc1OC)C(=O)CC2
inactive: Potency [1] | outcome [2] | outcome [3] | Potency [4]

Cn1c(=O)c2c(ncn2CC(=O)O)n(C)c1=O
inactive: Potency [1] | outcome [2] | outcome [3] | Potency [4]

CN(C)CCCOC1(Cc2ccccc2)CCCCCC1
inactive: Potency [1] | outcome [2] | outcome [3] | Potency [4]

CN1[C@@H]2CC[C@H]1CC(NC(=O)n1c(=O)[nH]c3ccccc31)C2 (stereo partly specified)
inactive: Potency [1] | outcome [2] | outcome [3] | Potency [4]

Cc1cc(OCCOCC[N+](C)(C)Cc2ccccc2)ccc1C(C)(C)CC(C)(C)C
inactive: Potency [1] | outcome [2] | outcome [3] | Potency [4]

O=C1Cc2cc(Cl)ccc2N1
inactive: Potency [1] | outcome [2] | outcome [3] | Potency [4]

CN1C(=O)CC(C)(c2ccccc2)C1=O (stereo unspecified)
inactive: Potency [1] | outcome [2] | outcome [3] | Potency [4]

CC1CN(c2cc3c(cc2F)c(=O)c(C(=O)O)cn3-c2ccc(F)cc2F)CCN1 (stereo unspecified)
inactive: activity change, negative = inhibition [1] -2.72% [at 6.17 µM] | activity change, negative = inhibition [2] 0.0772% [at 4.81 µM] | activity change [3] -2.85% [at 0.431 µM] | Potency [4]

COc1cc2c(cc1OC)CN(C(=O)[C@H](C)N[C@@H](CCc1ccccc1)C(=O)O)[C@H](C(=O)O)C2
inactive: Potency [1] | outcome [2] | outcome [3] | Potency [4]

COc1cc(S(N)(=O)=O)cc(C(=O)O)c1OC
inactive: Potency [1] | outcome [2] | outcome [3] | Potency [4]

COC(=O)/C=C(/C)N
inactive: Potency [1] | outcome [2] | outcome [3] | Potency [4]

CCOC(=O)CN1CCCC1=O
inactive: Potency [1] | outcome [2] | outcome [3] | Potency [4]

CCCCCC1Nc2cc(C(F)(F)F)c(S(N)(=O)=O)cc2S(=O)(=O)N1 (stereo unspecified)
inactive: Potency [1] | outcome [2] | outcome [3] | Potency [4]

O=C(C1CCCCC1)N1CC(=O)N2CCCc3ccccc3C2C1 (stereo unspecified)
inactive: Potency [1] | outcome [2] | outcome [3] | Potency [4]

COC(=O)C1=C(C)NC(C)=C(C(=O)OCCc2ccc(N3CCN(C(c4ccccc4)c4ccccc4)CC3)cc2)C1c1cccc([N+](=O)[O-])c1 (stereo unspecified)
inactive: Potency [1] | outcome [2] | outcome [3] | Potency [4]

O=C(CS(=O)Cc1ccco1)NC/C=C\COc1cc(CN2CCCCC2)ccn1 (stereo unspecified)
inactive: Potency [1] | outcome [2] | outcome [3] | Potency [4]

OCCc1ccccc1
inactive: Potency [1] | outcome [2] | outcome [3] | Potency [4]

O=C(O)Cc1ccc(OCCNC[C@H](O)c2ccccc2)cc1
inactive: Potency [1] | outcome [2] | outcome [3] | Potency [4]

CCOC(=O)O[C@]1(C(=O)OCCl)CC[C@H]2[C@@H]3CCC4=CC(=O)C=C[C@]4(C)[C@H]3[C@@H](O)C[C@@]21C
inactive: Potency [1] | outcome [2] | outcome [3] | Potency [4]

Cc1ncc([N+](=O)[O-])n1C
inactive: Potency [1] | outcome [2] | outcome [3] | Potency [4]

O=C(c1ccco1)N1CCNCC1
inactive: Potency [1] | outcome [2] | outcome [3] | Potency [4]

NS(=O)(=O)c1ccc(N2CCCCS2(=O)=O)cc1
inactive: Potency [1] | outcome [2] | outcome [3] | Potency [4]

O=c1[nH]c(=O)n([C@H]2O[C@H](CO)[C@@H](O)[C@@H]2O)cc1/C=C\Br
inactive: Potency [1] | outcome [2] | outcome [3] | Potency [4]

COCCc1ccc(OCC2CO2)cc1 (stereo unspecified)
inactive: Potency [1] | outcome [2] | outcome [3] | Potency [4]

CCCC(CCC)(C(=O)OCC)C(=O)OCC
inactive: Potency [1] | outcome [2] | outcome [3] | Potency [4]

CCOC(=O)NNc1ccc(N(CC)CC(C)O)nn1 (stereo unspecified)
inactive: Potency [1] | outcome [2] | outcome [3] | Potency [4]

CO[C@@H]1[C@@H](O[C@@H]2O[C@H](C)[C@@H](O[C@H]3C[C@@](C)(O)[C@@H](O)[C@H](C)O3)[C@H](N(C)C)[C@H]2O)[C@@H](CC=O)C[C@@H](C)[C@@H](O[C@@H]2CC[C@H](N(C)C)[C@@H](C)O2)/C=C/C=C/C[C@@H](C)OC(=O)C[C@H]1OC(C)=O
inactive: Potency [1] | outcome [2] | outcome [3] | Potency [4]
